“And” between values parts separate entries of the source, which are not always exact repeats. Equal entries are not always repeated. Among all 220,000 compounds or so, about 16,000 (7.3%) were called active. Not shown: some 25% with an inconclusive outcome. Shown is part of a subset that was picked to be rich in actives. Unmarked numbers belong to inactive results. Calls come from the whole dose curve; as a rule, active = well fitted inhibition curve with a large enough effect (not every such curve was filed as active); inconclusive = small, poorly fitted or top-dose-only effect, or another doubt; inactive = no such curve, though single readings can be large or run the other way.

The results in this text go back to PubChem BioAssay AID1030 (National Center for Advancing Translational Sciences (NCATS), 2008).
Potency is the fitted concentration of half-maximal effect.

The experiment deals with Aldehyde dehydrogenase 1A1 (Homo sapiens) (UniProt P00352). As to the kind of experiment: qHTS Assay for Inhibitors of Aldehyde Dehydrogenase 1 (ALDH1A1).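 For activity, negative = inhibition: plate controls were no enzyme wells and a reference inhibitor.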 As to conditions: Purified ALDH1A1, NADH fluorescence, propionaldehyde substrate; series mostly up to 75.3 µM; activity, negative = inhibition: at the top concentration. A general note: qHTS replaces the single test concentration by a dilution series.
Aldehyde dehydrogenase 1A1 (Homo sapiens), sequence (P00352 whole entry, looked up): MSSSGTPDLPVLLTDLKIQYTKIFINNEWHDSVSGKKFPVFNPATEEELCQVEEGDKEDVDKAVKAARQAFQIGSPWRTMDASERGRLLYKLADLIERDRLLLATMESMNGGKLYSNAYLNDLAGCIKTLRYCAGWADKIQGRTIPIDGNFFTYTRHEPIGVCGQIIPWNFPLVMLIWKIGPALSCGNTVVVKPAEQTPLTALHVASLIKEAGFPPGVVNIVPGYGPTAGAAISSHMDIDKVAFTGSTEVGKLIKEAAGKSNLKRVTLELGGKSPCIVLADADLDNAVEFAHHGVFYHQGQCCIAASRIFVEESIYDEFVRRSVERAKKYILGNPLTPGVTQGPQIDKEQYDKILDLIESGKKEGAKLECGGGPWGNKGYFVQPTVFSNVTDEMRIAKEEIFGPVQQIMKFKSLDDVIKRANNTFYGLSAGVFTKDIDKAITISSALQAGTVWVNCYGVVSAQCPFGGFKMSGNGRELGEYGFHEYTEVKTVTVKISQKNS
Take `COc1cc(C(=S)NCc2ccccc2)cc(Br)c1O`: the Potency was 1.78 µM (active).

For the compound `O=C(N1CCCCC1)N1CCN(C(=O)N2CCCCC2)CC1`, the “activity, negative = inhibition” value was -13.2%.

Take `CCOC(=O)c1ccc(NC2Nc3cc(C)nn3S2)cc1` (centres undefined): the Potency is 12.6 µM (active).

On to `CC(C)N(C(=O)c1ccc(-c2ccccc2F)cc1)C(C)C`, for which the “activity, negative = inhibition” value was -6.51%.

As to `COC(=O)N/N=C/c1ccc(/C=N/NC(=O)OC)cc1`, the “activity, negative = inhibition” value is 1.22%.

Turning to `C=CCn1cnc2scc(-c3ccccc3)c2c1=O`, the “activity, negative = inhibition” value was 0.35%.

In the case of `N#Cc1ccc(OCc2nnc(-c3ccc([N+](=O)[O-])cc3)o2)cc1`, the “activity, negative = inhibition” value was 10.2%.

With `CCc1ccccc1NC(=S)N(CCN1CCCCCC1)Cc1ccco1`, the “activity, negative = inhibition” value is -4.85%.

Regarding `Cn1c(CCC(=O)Nc2ccccc2F)nnc1SCC(=O)Nc1ccccc1Cl`, the “activity, negative = inhibition” value was 3.73%.

For the compound `COc1ccc(CCNC(=O)Cn2c(=O)n(CC3CCCO3)c(=O)c3ccccc32)cc1OC` (centres undefined), the “activity, negative = inhibition” value is 0.6%.

Regarding `Cc1ccc(SCC(=O)NC(=O)NCc2ccco2)c(C)c1`, the Potency is 22.4 µM (active).

Regarding `C/C=C/c1ccc(OCC(O)CN2CCCCCCC2)c(OC)c1` (centres undefined), the “activity, negative = inhibition” value was -7.83%.

As for `CCc1ccc2c(c1)C(c1ccc([N+](=O)[O-])cc1)=NNC(c1ccccc1)=N2`, the “activity, negative = inhibition” value is 0.978%.

For `CCCCC/C=C\C/C=C\C/C=C\CCCCC(=O)NCC(=O)O`, the “activity, negative = inhibition” value is 1.71%.

Consider `CC(=O)Nc1ccc(CN2CCN(Cc3ccc(F)c(F)c3)C(CCO)C2)cc1` (centres undefined), for which the “activity, negative = inhibition” value was -9.5%.

Consider `C#CC(C)(C)NC(=O)CSc1nc2c(c(=O)n(C)c(=O)n2C)n1CCCC`, for which the “activity, negative = inhibition” value is 16.5%.

Consider `Cc1onc(C(=O)NN)c1-c1csc(COc2ccccc2)n1`, for which the “activity, negative = inhibition” value was -6.06%.

Take `O=c1oc2ccccc2cc1-c1csc(Nc2ccc(O)cc2)n1`: the “activity, negative = inhibition” value was -10.9%.

Take `CCN(CC)C(=O)N(CC)Cc1ccccc1`: the “activity, negative = inhibition” value was 5.52%.

Consider `N#Cc1ccc(-c2nc3cc(C#N)c(C#N)cc3nc2-c2ccccc2)cc1C#N`, for which the “activity, negative = inhibition” value is 23.4%.

Regarding `C=C(C)CNC(=S)Nc1ccc(S(=O)(=O)Nc2cnc3ccccc3n2)cc1`, the “activity, negative = inhibition” value is 0.013%.

As for `Cc1cccc(Oc2c([N+](=O)[O-])c(=O)n(C)c3ccccc23)c1`, the Potency was 3.16 µM (active).

For the compound `CO/N=C/c1cn(-c2ccc(Cl)cc2)nn1`, the “activity, negative = inhibition” value is 7.47%.

Consider `Cc1ccc(N(C(=O)Cc2cccs2)C(C(=O)NCC2CCCO2)c2ccncc2)cc1` (centres undefined), for which the “activity, negative = inhibition” value is -12.7%.

Turning to `Cc1c(Cl)cccc1NC(=S)NCc1ccc2c(c1)OCO2`, the “activity, negative = inhibition” value was -14.2%.

Turning to `CSc1nnc(SCc2nc3sc(C(=O)O)c(C)c3c(=O)[nH]2)s1`, the Potency was 7.08 µM (active).

As to `CCOc1ccc(N(CC(=O)NCc2ccc(OC)cc2)S(=O)(=O)c2c(C)noc2C)cc1`, the “activity, negative = inhibition” value is -6.14%.

Turning to `O=C(C1CCN(S(=O)(=O)c2ccc(Br)s2)CC1)N1CCN(C2CCCCC2)CC1`, the “activity, negative = inhibition” value is -12.8%.

As to `COc1ccc(-n2c(C)nn(CC3CC3)c2=O)cc1`, the “activity, negative = inhibition” value was -1.71%.

Regarding `COc1ccc(/C=C/NC(=O)Cc2ccc(OC)c(OC)c2)cc1`, the activity, negative = inhibition was 8.87% [at 13.5 µM] and 1.01% [at 13.5 µM].

On to `O=C(CCc1ccccc1)NCc1cccnc1`, for which the “activity, negative = inhibition” value was 3.47%.

Consider `O=C(CN1CCN(c2ccc(O)cc2)CC1)NC1CCCc2ccccc21` (centres undefined), for which the Potency was 11.2 µM (active).

In the case of `CCc1ccc(NC(=O)C(=O)N/N=C(\C)CC(=O)NCCOC)cc1`, the “activity, negative = inhibition” value is -6.85%.

Turning to `NC(=O)Nc1ccccc1C(=O)NCCc1ccccc1`, the “activity, negative = inhibition” value is -2.25%.

As to `CCOC(=O)C1CCN(C(=O)c2ccccc2N(C)S(=O)(=O)c2ccccc2)CC1`, the “activity, negative = inhibition” value is 5.9%.

Take `O=C(CCn1ccc([N+](=O)[O-])n1)Nc1nccs1`: the “activity, negative = inhibition” value was 1.26%.

For `O=C(Nc1cccc(C(=O)N2CCCC2)c1)c1ccccc1`, the “activity, negative = inhibition” value is 5.92%.

`Cc1ccc(C(=O)NC(=S)Nc2ccccc2C)cc1`: the “activity, negative = inhibition” value was -1.81%.

As to `Oc1ccc(-c2nncn2-c2ccccc2)cc1`, the “activity, negative = inhibition” value is -7.56%.

Take `O=C1N(Cc2ccc3c(c2)OCO3)c2ccccc2C1(O)c1c[nH]c2ccccc12` (centres undefined): the Potency is 3.16 µM (active).

`CCOc1cc(CNn2c(C)nnc2SCC(=O)NC(C)(C)C)ccc1OCC(=O)NC(C)(C)C`: the “activity, negative = inhibition” value was 8.98%.

On to `O=C(CSc1nnc(-c2ccco2)n1CC1CCCO1)c1ccccc1` (centres undefined), for which the Potency is 25.1 µM (active).

As for `Cc1cccc(N2C(=O)SC(N(CC(=O)O)c3cccc(C)c3)C2=O)c1` (centres undefined), the Potency was 14.1 µM (active).

For the compound `Cc1ccnc2nc(C(=O)Nc3nnc(-c4ccccc4)o3)nn12`, the “activity, negative = inhibition” value is 8.11%.

Turning to `O=C(N/N=C/C=C/c1ccco1)c1cccs1`, the Potency is 2 µM (active).

As for `CCOc1ccc(S(=O)(=O)Nc2ccc(S(=O)(=O)Nc3cc(OC)ccc3OC)cc2)cc1`, the Potency was 10 µM (active).

In the case of `CN1CCN(C(=O)/C(=C\c2ccc3c(c2)OCO3)NC(=O)c2cccs2)CC1`, the “activity, negative = inhibition” value was -0.635%.

For the compound `O=C(c1cccs1)N(C(=O)c1cccs1)c1ccccn1`, the “activity, negative = inhibition” value was -0.508%.

Turning to `CCCCOc1ccc(C(=O)N/C(=C/C=C/c2ccccc2)C(=O)N2CCOCC2)cc1`, the Potency was 25.1 µM (active).

For `COc1ccccc1CC(NC(C)=O)C(=O)NC1CCN(C(=O)Nc2ccccc2Cl)CC1` (centres undefined), the “activity, negative = inhibition” value is -12.5%.

As to `COCCN(Cc1nc(-c2ccc(C(F)(F)F)cc2)no1)C(C)C`, the “activity, negative = inhibition” value was -1.16%.

Turning to `Cc1ccc(NC(=O)O[C@@H]2C(=O)c3cc(Br)ccc3O[C@H]2c2ccc3c(c2)OCO3)cc1Br`, the “activity, negative = inhibition” value was -1.23%.

`COc1ccc(NC(=O)c2ccc(OC)cc2)cc1`: the “activity, negative = inhibition” value was -2.23%.

As for `CCOC(=O)c1cc(C)nc(S(C)(=O)=O)c1C#N`, the “activity, negative = inhibition” value was 1.72%.
